This passage reports growth inhibition results from PubChem BioAssay (NCI).

About 79,000 compounds went through this panel and 15% of them were active in at least one assay; those are over-represented in the sample as a whole. Calls of active or inactive are those of the source. No stated cut-off is given here; in the data, active means growth inhibition above about 70%; inactive means the rest.

The first assay in a line: NCI Yeast Anticancer Drug Screen. Data for the sgs1 mgt1 strain (AID 161).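 Further: 0% = growth of cultures given vehicle only.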 The following applies: S. cerevisiae sgs1 mgt1 strain, at 50.0 µM, hits give high values. In short, it runs like this:
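Test agents were incubated with a DNA-repair-mutant yeast strain. Growth was then read and compared against vehicle-treated controls.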
Take `CN(C)NC(=S)Nc1ccccc1`: the growth inhibition is -11.8% (inactive).

On to `Cc1cc(S(=O)(=O)O)c(NC(=O)C(=O)C2C=CCS2(=O)=O)cc1Cl` (stereo not given), for which the growth inhibition was -8.65% (inactive).

As for `COc1ccc(C(Nc2ccccn2)c2cc(C(C)(C)C)cc(C(C)(C)C)c2O)cc1` (stereo not given), the growth inhibition is 9.45% (inactive).

Take `CCCCCCCCCCCCCCCCCCCCCCCCCCCCCCS(=O)(=O)Cl`: the growth inhibition was 16.9% (inactive).

Turning to `Cc1ccc(S(=O)(=O)N2CCC[C@@H]2C(=O)O[C@@H]2CCC3CC=CC32)cc1` (stereo not given in full), the growth inhibition was 10.2% (inactive).

Take `COc1cccc(NC(=O)CC(=O)Nc2cccc(OC)c2)c1`: the growth inhibition was -8.4% (inactive).

With `O=C(O)CC1OCC=C2C[N+]3([O-])CCC45c6ccccc6NC4C1C2CC53` (stereo not given), the growth inhibition was -16.1% (inactive).

As to `COc1cc2c(cc1OC)-c1cc3cc(OC)c(OC)cc3c(C)[n+]1CC2` (tested in a mixture with another compound), the growth inhibition is 11.9% (inactive).

Regarding `CSCC[C@H](NC(C)=O)B1OCCO1`, the growth inhibition was 2.95% (inactive).

In the case of `CCN(CC)CC1CCCCN1` (stereo not given), the growth inhibition is 1.95% (inactive).

As for `CC1(C)CCC(C)(C)c2cc(C(=O)O)ccc21`, the growth inhibition is 1.55% (inactive).

`COCC(C)OC(=O)c1ccccc1Cl` (stereo not given): the growth inhibition is 5.95% (inactive).

For `NNC(=O)CCC(=O)NC1C2CC3CC(C2)CC1C3` (stereo not given), the growth inhibition was -18.6% (inactive).

Regarding `C#CCOC(=O)c1ccc(OC(C)=O)cc1`, the growth inhibition was 10.1% (inactive).

For the compound `S=C=NCCCCCCCCCCCCN=C=S`, the growth inhibition is 94.2% (active).

For the compound `S=C(S)N1CCN(c2ccc(Cl)c(Cl)c2)CC1`, the growth inhibition was 20.9% (inactive).

On to `C/C(CC(=O)Nc1ccc([N+](=O)[O-])cc1)=N/N=C(N)N`, for which the growth inhibition was -8.6% (inactive).

As for `O=C1C(=O)c2ccccc2C(O)=C1c1ccc(Br)cc1`, the growth inhibition is -2.8% (inactive).

Regarding `COC(=O)N/N=C(\C)C(CN1CCCCC1)C(C1=C(O)c2ccccc2OC1)c1ccccc1` (stereo not given), the growth inhibition was 5.25% (inactive).

Turning to `CC(=O)Oc1c(C)cc2c(c1C)C(C)(C)CN2C(=O)C(C)(C)C`, the growth inhibition is 17.6% (inactive).

`Cc1ccc2ccccc2[n+]1CC(=O)c1ccc2c(c1)OCO2`: the growth inhibition is -0.6% (inactive).

With `O=C(CC(=O)N1CCOCC1)N1CCOCC1`, the growth inhibition is 26.9% (inactive).

On to `CC/C(Cl)=N\OC(=O)Nc1ccc(C#N)cc1`, for which the growth inhibition was -19.4% (inactive).

Turning to `COC(=O)c1cc(-c2ccc(F)cc2)[nH]c(=O)c1C#N`, the growth inhibition is 15.3% (inactive).

With `CCOC(=O)/C(C#N)=C/c1ccccc1OC`, the growth inhibition was 31.9% (inactive).

Regarding `CC(=O)OC1CCC2(C)C3=C(C(=O)CC2C1(C)C)C1(C)CCC(C(C)CCCC(C)C)C1(C)CC3` (stereo not given), the growth inhibition is -25.4% (inactive).

As for `COC(=O)NS(=O)(=O)CC(=O)c1ccccc1`, the growth inhibition is -1.55% (inactive).

On to `Cc1cc(N2CCOCC2)nc2ccc(Cc3ccc4nc(N5CCOCC5)cc(C)c4c3)cc12`, for which the growth inhibition was -32.2% (inactive).

As for `C=CCNC=O`, the growth inhibition was -6.4% (inactive).

On to `O=C(OCC(OC(=O)c1ccccc1)C(OC(=O)c1ccccc1)C(COC(=O)c1ccccc1)OC(=O)c1ccccc1)c1ccccc1` (stereo not given), for which the growth inhibition was 56.9% (inactive).

Take `CC1(C)COC(c2cc(Br)ccc2Br)=N1`: the growth inhibition was 7% (inactive).

As to `N#CC12CCC(O)C(CC1)C2=O` (stereo not given), the growth inhibition is 10.1% (inactive).

Take `CC(=O)CC(=O)OC1CC(C)CCC1C(C)C` (stereo not given): the growth inhibition is -6.25% (inactive).

In the case of `COc1cc(OC)c2nc3ccccc3c(NCCC[N+](C)(C)[O-])c2c1[N+](=O)[O-]`, the growth inhibition was -12.9% (inactive).

Consider `CC(C)=NNc1snnc1C(N)=O`, for which the growth inhibition was 13.3% (inactive).

`CCCCCCCCCCCCCCCC(=O)OCC1OC(n2cc(F)c(=O)[nH]c2=O)C(NC(=O)N(CCCl)N=O)C(O)C1O` (stereo not given): the growth inhibition is -16.6% (inactive).

Regarding `Cc1ccc(CCOC(=O)Nc2ccccc2)cc1`, the growth inhibition was -3.25% (inactive).

On to `NNC(=O)/C(=C/c1ccc(Cl)cc1Cl)NC(=O)c1ccccc1`, for which the growth inhibition was 39.3% (inactive).

For `CC1Cc2ccccc2C2=C3CC=CCC3C3C(=O)OC(=O)C3C21` (stereo not given), the growth inhibition is 0.5% (inactive).

Consider `O=C1NC(O)c2cccc([N+](=O)[O-])c2O1` (stereo not given), for which the growth inhibition is 15% (inactive).

The nature of a further assay: NCI Yeast Anticancer Drug Screen. Data for the cln2 rad14 strain (AID 165).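 Further: 0% = growth equal to vehicle treated cultures.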 The following applies: S. cerevisiae cln2 rad14 strain, at 50.0 µM, hits give high values. In short, it runs like this:
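Growth of compound-exposed yeast (cln2 rad14 genotype) measured and expressed as inhibition relative to vehicle.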
`CN(C)NC(=S)Nc1ccccc1`: the growth inhibition was -36% (inactive).

Consider `Cc1cc(S(=O)(=O)O)c(NC(=O)C(=O)C2C=CCS2(=O)=O)cc1Cl` (stereo not given), for which the growth inhibition was 1.8% (inactive).

In the case of `COc1ccc(C(Nc2ccccn2)c2cc(C(C)(C)C)cc(C(C)(C)C)c2O)cc1` (stereo not given), the growth inhibition is 12.4% (inactive).

`CCCCCCCCCCCCCCCCCCCCCCCCCCCCCCS(=O)(=O)Cl`: the growth inhibition was 18.8% (inactive).

In the case of `Cc1ccc(S(=O)(=O)N2CCC[C@@H]2C(=O)O[C@@H]2CCC3CC=CC32)cc1` (stereo not given in full), the growth inhibition was -1.8% (inactive).

For `COc1cccc(NC(=O)CC(=O)Nc2cccc(OC)c2)c1`, the growth inhibition was -32.1% (inactive).

Take `O=C(O)CC1OCC=C2C[N+]3([O-])CCC45c6ccccc6NC4C1C2CC53` (stereo not given): the growth inhibition is -31.9% (inactive).

As for `COc1cc2c(cc1OC)-c1cc3cc(OC)c(OC)cc3c(C)[n+]1CC2` (tested in a mixture with another compound), the growth inhibition is 19.4% (inactive).

Take `CSCC[C@H](NC(C)=O)B1OCCO1`: the growth inhibition is 6.05% (inactive).

In the case of `CCN(CC)CC1CCCCN1` (stereo not given), the growth inhibition is 29.6% (inactive).

For `CC1(C)CCC(C)(C)c2cc(C(=O)O)ccc21`, the growth inhibition is 5.4% (inactive).

Take `COCC(C)OC(=O)c1ccccc1Cl` (stereo not given): the growth inhibition is 2.65% (inactive).

Regarding `NNC(=O)CCC(=O)NC1C2CC3CC(C2)CC1C3` (stereo not given), the growth inhibition was -0.85% (inactive).

Regarding `C#CCOC(=O)c1ccc(OC(C)=O)cc1`, the growth inhibition was 3.45% (inactive).

In the case of `S=C=NCCCCCCCCCCCCN=C=S`, the growth inhibition was 58.5% (inactive).

`S=C(S)N1CCN(c2ccc(Cl)c(Cl)c2)CC1`: the growth inhibition is 2.95% (inactive).

On to `C/C(CC(=O)Nc1ccc([N+](=O)[O-])cc1)=N/N=C(N)N`, for which the growth inhibition is 17.1% (inactive).

For the compound `O=C1C(=O)c2ccccc2C(O)=C1c1ccc(Br)cc1`, the growth inhibition is -4.9% (inactive).

For `COC(=O)N/N=C(\C)C(CN1CCCCC1)C(C1=C(O)c2ccccc2OC1)c1ccccc1` (stereo not given), the growth inhibition is 17.1% (inactive).

`CC(=O)Oc1c(C)cc2c(c1C)C(C)(C)CN2C(=O)C(C)(C)C`: the growth inhibition is -7.15% (inactive).

Turning to `Cc1ccc2ccccc2[n+]1CC(=O)c1ccc2c(c1)OCO2`, the growth inhibition is 3.85% (inactive).

Take `O=C(CC(=O)N1CCOCC1)N1CCOCC1`: the growth inhibition was 7.9% (inactive).

For `CC/C(Cl)=N\OC(=O)Nc1ccc(C#N)cc1`, the growth inhibition is 13.8% (inactive).

In the case of `COC(=O)c1cc(-c2ccc(F)cc2)[nH]c(=O)c1C#N`, the growth inhibition is 13.4% (inactive).

Regarding `CCOC(=O)/C(C#N)=C/c1ccccc1OC`, the growth inhibition was 10.5% (inactive).

`CC(=O)OC1CCC2(C)C3=C(C(=O)CC2C1(C)C)C1(C)CCC(C(C)CCCC(C)C)C1(C)CC3` (stereo not given): the growth inhibition is 3.15% (inactive).

Consider `COC(=O)NS(=O)(=O)CC(=O)c1ccccc1`, for which the growth inhibition was 8.9% (inactive).

In the case of `Cc1cc(N2CCOCC2)nc2ccc(Cc3ccc4nc(N5CCOCC5)cc(C)c4c3)cc12`, the growth inhibition was -24.2% (inactive).

Turning to `C=CCNC=O`, the growth inhibition was -5.05% (inactive).

Consider `O=C(OCC(OC(=O)c1ccccc1)C(OC(=O)c1ccccc1)C(COC(=O)c1ccccc1)OC(=O)c1ccccc1)c1ccccc1` (stereo not given), for which the growth inhibition is 0.2% (inactive).

In the case of `CC1(C)COC(c2cc(Br)ccc2Br)=N1`, the growth inhibition was 3.45% (inactive).

With `N#CC12CCC(O)C(CC1)C2=O` (stereo not given), the growth inhibition is 15.2% (inactive).

As to `CC(=O)CC(=O)OC1CC(C)CCC1C(C)C` (stereo not given), the growth inhibition is 15.3% (inactive).

As for `COc1cc(OC)c2nc3ccccc3c(NCCC[N+](C)(C)[O-])c2c1[N+](=O)[O-]`, the growth inhibition is -22.2% (inactive).

In the case of `CC(C)=NNc1snnc1C(N)=O`, the growth inhibition is -2% (inactive).

Consider `CCCCCCCCCCCCCCCC(=O)OCC1OC(n2cc(F)c(=O)[nH]c2=O)C(NC(=O)N(CCCl)N=O)C(O)C1O` (stereo not given), for which the growth inhibition was -2.1% (inactive).

`Cc1ccc(CCOC(=O)Nc2ccccc2)cc1`: the growth inhibition is -13.1% (inactive).

`NNC(=O)/C(=C/c1ccc(Cl)cc1Cl)NC(=O)c1ccccc1`: the growth inhibition was 60.4% (inactive).

In the case of `CC1Cc2ccccc2C2=C3CC=CCC3C3C(=O)OC(=O)C3C21` (stereo not given), the growth inhibition was 2.3% (inactive).

Turning to `O=C1NC(O)c2cccc([N+](=O)[O-])c2O1` (stereo not given), the growth inhibition is 65.5% (inactive).
